Source: PubChem
B2AR arrestin: qHTS assay of beta-arrestin-biased ligands of beta2-adrenergic receptor | Beta-2 adrenergic receptor (Homo sapiens), P07550 | beta-arrestin recruitment to beta2AR, cell-based reporter | Potency, µM (top dose mostly 46.1 µM), actives largely listed as activators | 330,000 tested, 0.02% active; active means well fitted activation curve with a large enough effect; inconclusive means small, poorly fitted or top-dose-only effect; further: nearly all actives have a fitted effect of over 65% in size
D3 ag: qHTS of D3 Dopamine Receptor Agonist: qHTS | D(3) dopamine receptor (Homo sapiens), P35462 | D3R DiscoveRx beta-arrestin cells, luminescence, 90 min | max activation, % | 410,000 tested, 0.58% active | AID 652048, 2013; in the data active means max activation above about 30%
Target sequence (P35462 whole entry, looked up): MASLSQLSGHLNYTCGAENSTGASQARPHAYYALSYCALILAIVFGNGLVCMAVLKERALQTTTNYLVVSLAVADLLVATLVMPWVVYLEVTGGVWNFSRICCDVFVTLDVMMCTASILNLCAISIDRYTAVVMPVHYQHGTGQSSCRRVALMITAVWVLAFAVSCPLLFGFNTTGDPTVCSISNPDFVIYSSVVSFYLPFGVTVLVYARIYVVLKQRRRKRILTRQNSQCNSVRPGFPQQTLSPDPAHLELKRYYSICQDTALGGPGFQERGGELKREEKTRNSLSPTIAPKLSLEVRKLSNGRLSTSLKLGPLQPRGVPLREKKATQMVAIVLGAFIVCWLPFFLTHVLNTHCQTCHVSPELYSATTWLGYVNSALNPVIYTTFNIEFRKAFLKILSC
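Cells at 1500/well, incubated overnight, then treated with pinned compounds (dopamine as control) for 90 min at 37 degrees C. DiscoveRx reagent added for 30 - 60 minutes at room temperature; luminescence read.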
DRD3 antagonist: qHTS of D3 Dopamine Receptor Antagonist: qHTS; max response, negative = inhibition, %; AID 652054, 2013; 360,000 tested, 2.5% active; D(3) dopamine receptor (Homo sapiens), P35462; D3R cells, DiscoveRx beta-arrestin luminescence, antagonist mode; active compounds read low; in the data active means max response below about -50%; inconclusive means no clear call, values can overlap the other calls
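Cells plated overnight at 1500 cells/well, then exposed to library compounds with dopamine controls for 90 minutes at 37 degrees C. DiscoveRx reagent added for 30–60 minutes at room temperature; luminescence read, quantitative HTS format.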
TSHR antag: Antagonists of the Thyroid Stimulating Hormone Receptor: HTS campaign; Thyrotropin receptor (Homo sapiens), P16473; 330,000 tested, 0.2% active; activity change, negative = inhibition, % at 11.5 µM; TSHR-expressing cells, TSH-stimulated cAMP HTRF, 2 h; active compounds read low;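 active means activity change below a set negative limit, meaning inhibition stronger than a set level, cut at about -70% in these data; inconclusive means activity change between two set negative limits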
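Cell-based HTRF cAMP assay; TSHR cells + compound, TSH EC80 (4nM final), 2 h, 37 deg C. Lysis with anti-cAMP cryptate and cAMP-d2, 30 min RT, read 665/620 nm.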
A number is an active result; - = inactive; ? = inconclusive; . = no result shown; ! = not confirmed by another sample. Compounds with a hit are over-represented: about 2.9% of the library has one in this group of screens.

SMILES | B2AR arrestin | D3 ag | DRD3 antagonist | TSHR antag
COc1cc(NC(=O)c2cc([N+](=O)[O-])ccc2NC(=O)CNCc2ccccn2)cc(OC)c1 | - | 33.6 | - | -
FC(F)(F)c1cccc(N2CCN(Cc3cccnc3)CC2)c1 | - | - | -74 | -
CCCCCN(C(=O)CCC(=O)OCC(=O)N(CC#N)c1ccccc1)c1c(N)n(CCCC)c(=O)[nH]c1=O | - | - | -54.3 | -
Cc1onc(-c2ccccc2)c1C(=O)NCc1ccc2c(c1)OCO2 | - | - | - | -
CCN(C(=O)Cc1c(C(=O)O)c(C)cn1C)c1cccc(Cl)c1 | . | - | . | .
CCOc1ccc(/C(O)=C/C(=O)C(=O)Nc2ccc(S(=O)(=O)NC(C)=O)cc2)cc1 | - | - | -60.0 | -
NC(=O)c1ccc(N=C2C(=O)Nc3ccc([N+](=O)[O-])cc32)cc1 | - | - | -62.4 | -
OC(COc1ccc(Cl)cc1)CN1CCN(c2cccc(Cl)c2)CC1 (stereo not given) | - | - | ? | -
CCC(C)(C)n1nnnc1C(c1ccc2ncccc2c1)N1CCN(Cc2ccc3c(c2)OCO3)CC1 (stereo not given) | - | - | - | -
COc1ccc(COCC(O)CN2CCOCC2)cc1OC (stereo not given) | - | - | - | -
CCOC(=O)C1CCCN(Cc2ccc(OCc3ccccc3)cc2)C1 (stereo not given) | - | - | -61.1 | -
COc1cccc(CNC(=O)CCC2CCCN(Cc3cc4ccccc4o3)C2)c1 (stereo not given) | - | - | -71 | -
Cc1ccc(CCNC(=O)CCCn2c(=O)c3ccccc3n(Cc3ccccc3C#N)c2=O)cc1 | . | - | . | .
COc1ccc([C@H]2[C@@H]3C=CCC[C@@]3(C)C(=O)N2Cc2ccccc2)cc1Cl | - | - | -54.9 | -
CCN(CC)CCCNC(=O)c1sc2nc(-c3ccc(F)cc3)cn2c1C | - | - | -62 | -
COc1ccc2oc(-c3ccc(NC(=O)c4ccc(N5CCOCC5)c([N+](=O)[O-])c4)cc3)nc2c1 | - | 53.6 | - | -
CCc1ccc(C(=O)COC(=O)C(Cc2c[nH]c3ccccc23)NC(=O)c2ccc(CC)cc2)cc1 (stereo not given) | . | - | . | .
Cc1ccnc(NC(=S)NC(=O)/C=C/c2ccco2)c1 | - | - | -51.0 | -
COc1cc(OC)nc(-n2ncc(Br)c(Br)c2=O)n1 | ? | - | -85.7 | -
COc1cccc(/C=N/NC(=O)CNC(=O)COc2ccccc2)c1O | - | - | - | -
Cc1cc(C)c(S(=O)(=O)Nc2cc(SCC(=O)O)c(O)c3ccccc23)cc1C | - | - | -54 | -
CCOc1ccc(OCC(O)CN2CCc3ccccc3C2)cc1 (stereo not given) | - | - | -98.0 | -
CC(=O)c1c(N2CCN(c3ccccc3)CC2)nc(=S)n(-c2ccccc2)c1C | - | - | -53 | -
O=C(Cn1c(=O)n(Cc2ccco2)c(=O)c2cccnc21)Nc1ccccc1F | . | - | . | .
CCC(=O)N1CCc2cc(Br)cc(S(=O)(=O)N3CCCC(C(=O)Nc4ccc(C(C)C)cc4)C3)c21 (stereo not given) | . | - | . | .
SMILES | B2AR arrestin | D3 ag | DRD3 antagonist | TSHR antag
CCc1cc(C(=O)NNC(=S)Nc2ccccc2C)cs1 | - | - | -97.1 | -
O=c1c(C=Nc2ccc(Oc3ccccc3)cc2)c[nH]n1-c1cccc(Cl)n1 | - | - | -56.1 | -
CCN1C(=O)[C@H]2[C@@H](c3ccc(C)cc3)N3C(=O)N(c4ccccc4)C(=O)[C@@]3(Cc3ccccc3)[C@H]2C1=O | - | - | - | -
Cc1nc2c(c(C)nn2-c2ccccc2)c(C)c1CCC(=O)Nc1ccc(F)cc1 | . | 43.8 | . | .
COc1ccccc1CN1CCN(Cc2ccc3ccccc3c2)CC1 | - | - | -90 | -
Cc1cccc(Cc2c(C)nc3nc(SCc4ccccc4F)nn3c2C)c1 | . | - | . | .
Cc1cc(C)c(OCCCNC2CCCC2)c(Br)c1 | - | - | -53 | -
O=[N+]([O-])c1cc(-c2nc(-c3ccccc3)no2)ccc1NC1CCCC1 | . | - | . | .
O=C(C1CC1)N1CCN(Cc2ccccc2)CC1 | . | - | - | .
COc1cc(/C=C/CN2CCN(Cc3ccc(C)o3)C(CCO)C2)ccc1O (stereo not given) | - | - | -61.5 | -
CCC(C)NCCOCCOc1ccc(C)cc1OC (stereo not given) | - | - | - | -
CCOc1ccc(-c2nc3c(C#N)c[nH]n3c2NC2CCCC2)cc1 | . | - | . | .
COc1cccc(/C=N/NC(=O)c2cc(-c3ccccn3)nc3ccccc23)c1O | - | - | - | -
COc1cc(C=O)ccc1OCCCOc1ccccc1[N+](=O)[O-] | - | - | - | -
CCN(CC)CCNC(=O)CCc1c(C)nc2c(c(C)nn2-c2ccc(C)cc2)c1C | - | - | -50.3 | -
COc1ccc(C(=O)Nc2ccc3c(c2)N(C2CCCC2)C(=O)c2ccccc2S3)cc1OC | . | - | . | .
O=C(Nc1cccc(Cl)c1)Nc1nnc(CC2=CCCCC2)s1 | - | 33 | - | -
OC(COc1ccccc1CNCc1cccnc1)CN1CCc2ccccc2C1 (stereo not given) | - | - | - | -
COc1cc(C=C2C(=O)C=CC2=O)ccc1O | . | - | -136 | .
CNC[C@H](O)[C@@H](O)[C@H](O)[C@H](O)CO | . | - | . | .
Cc1cccc(NC(=O)C(Cc2ccccc2)n2cccc2)c1C (stereo not given) | . | - | . | .
Cc1ccc(C)c(NC(=O)CN2C(=O)CCc3cc(S(=O)(=O)N4CCCCC4)ccc32)c1 | . | - | . | .
CSc1ccc(CN2CCC(C)(Oc3ccc4ccccc4c3)C2)cc1 (stereo not given) | . | - | ? | .
Cc1cc(Cl)c(OCCCSc2nc(C)cc(=O)[nH]2)c(Br)c1 | - | 41.4 | - | -
COc1ccc(-c2nc(CN3CCN(c4ccccc4OC)CC3)c(C)o2)cc1 | - | - | -71 | -
SMILES | B2AR arrestin | D3 ag | DRD3 antagonist | TSHR antag
Cc1ccc(Sc2ccc(CO)cc2[N+](=O)[O-])cc1 | - | - | ? | -
O=C(NNC(=O)c1cccc(Br)c1)Nc1ccc(Cl)cc1 | - | - | -66.7 | -
O=C(O)c1cccc(NC(=O)C2CC(=O)N(Cc3ccccc3)C2)c1 (stereo not given) | - | - | -51 | -
OC(COCc1ccc(Cl)cc1)CN1CCc2ccccc2C1 (stereo not given) | - | - | -71.9 | -
CC(C)COc1ccc(C(=O)Nc2cc(-c3ccccc3)no2)cc1 | . | - | . | .
COCCNC(=O)c1[nH]c2cc(C)ccc2c1Sc1ccc(Cl)cc1 | . | - | . | .
COc1ccccc1CN1[C@@H](CC(=O)O)c2ccccc2S1(=O)=O | . | - | -53.6 | .
